# In PubChem BioAssay (NCI):
# The panel holds about 83,000 compounds, 20% with a hit somewhere; the sample as a whole holds those more often.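 Compound tested at a single concentration for 48 hours in 96-well plates; a percent growth value below 10 was scored as active.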 Values without a mark were called inactive. Activity calls are given as the source filed them.
# Experiments:
# Assay in all cases: NCI-60 one-dose screen, 48 h (100 = growth as untreated, 0 = no growth, -100 = all killed)
# NCI-H23 lung = settings: 10 µM unless noted
# NCI-H226 lung = settings: 10 µM unless noted
# NCI-H322M lung = settings: 10 µM unless noted
# HOP-62 NSCLC = settings: 10 µM unless noted
# NCI-H460 lung = settings: 10 µM unless noted
# HOP-92 NSCLC = settings: 10 µM unless noted
# NCI-H522 lung = settings: 10 µM unless noted
# A549/ATCC NSCLC = settings: 10 µM unless noted
# 786-0 renal = settings: 10 µM unless noted
# COLO 205 colon = settings: 10 µM unless noted
# DU-145 prostate = settings: 10 µM unless noted
# K-562 leukemia = settings: 10 µM unless noted
# MALME-3M melanoma = settings: 10 µM unless noted
# MDA-MB-231 breast = settings: 10 µM unless noted
# RXF 393 renal = settings: 10 µM unless noted
# SF-268 CNS = settings: 10 µM unless noted
# SF-295 CNS = settings: 10 µM unless noted
# SF-539 CNS = settings: 10 µM unless noted
# UACC-257 melanoma = settings: 10 µM
SMILES,growth (NCI-H23 lung) [%],growth (NCI-H226 lung) [%],growth (NCI-H322M lung) [%],growth (HOP-62 NSCLC),growth (NCI-H460 lung),growth (HOP-92 NSCLC) [%],growth (NCI-H522 lung) [%],growth (A549/ATCC NSCLC) [%],growth (786-0 renal),growth (COLO 205 colon) [%],growth (DU-145 prostate) [%],growth (K-562 leukemia) [%],growth (MALME-3M melanoma) [%],growth (MDA-MB-231 breast) [%],growth (RXF 393 renal),growth (SF-268 CNS) [%],growth (SF-295 CNS),growth (SF-539 CNS),growth (UACC-257 melanoma) [%]
CS(=O)(=O)c1ccc(-c2nn(-c3ccccc3)cc2/C=N/NC(=O)c2ccncc2)cc1,97.5,110,96.9,105%,114%,96.3,84.7,102,82.6%,110,88.8,62.5,95.5,104,78.2%,101,102%,101%,96.7
C#Cc1ccc(NC(=O)c2ccc(/C=C/C(=O)c3nccn3C)cc2)c(F)c1,11.4,42.8,19.8,2.11% (active),6.28% (active),67.5,20.4,19.9,37.7%,73,27.5,12,89.8,23.6,10.5%,28,26.1%,-22.5% (active),64.7
COc1ccc(-c2nn(-c3ccccc3)cc2/C=C/C(=O)c2ccc(NC(=O)CCCCCCC(=O)NO)cc2)cc1,113,112,96.3,107%,108%,125,92.4,96,69.8%,115,97.6,84.6,137,99,63.8%,108,119%,105%,114
Cc1ccc(S(=O)(=O)N/N=C/c2cn(-c3ccc(F)cc3)nc2-c2ccc(S(C)(=O)=O)cc2)cc1,104,102,106,101%,108%,89.7,95.3,101,100%,107,114,102,71,104,117%,104,103%,97.7%,99.3
O=C(NCCCNc1cc(-c2cn(-c3ccccc3)nc2-c2cccc(O)c2)ccn1)Nc1cc(C(F)(F)F)cc(C(F)(F)F)c1,83.2,79.6,90.3,78.2%,61.3%,52,89.5,67.1,63.2%,80.4,95.8,50.7,67,66.8,8.69% (active),60.6,45.3%,74.9%,82.3
NS(=O)(=O)c1ccc(Nc2nc(N/N=C/c3ccc(C(F)(F)F)cc3)nc(Nc3ccccc3)n2)cc1,52.8,36.7,52.6,38%,14.6%,57.4,38,27.6,-3.55% (active),29.3,39.3,17.5,22.4,26.1,-39.5% (active),50.4,4.66% (active),23.8%,39.6
COc1ccc(/C=N/Nc2nc(N/N=C/c3ccc(OC)cc3O)nc(N3CCOCC3)n2)c(O)c1,86.3,69.4,59.7,64.8%,23.5%,88.6,80.9,53,14.7%,63.5,57.8,28,67.6,70.3,-16.2% (active),53.8,31.3%,47.3%,55.8
NS(=O)(=O)c1ccc(-n2cc(CC=O)nn2)cc1,105,99,111,105%,105%,94.8,94.5,103,102%,121,107,93.6,108,103,99.5%,102,98.6%,99%,102
